# Shown are actives, neighbours in structure and some others; about 1.1% of the full set was active somewhere.
# OPRM1-OPRD1 ag = OPRM1-OPRD1 heterodimerization agonism | P35372+P41143 | cells, luminescence | activation, % at 9.3 µM | 0.3% of 340,000 active | AID 504326
# Target sequence (P35372 whole entry, looked up): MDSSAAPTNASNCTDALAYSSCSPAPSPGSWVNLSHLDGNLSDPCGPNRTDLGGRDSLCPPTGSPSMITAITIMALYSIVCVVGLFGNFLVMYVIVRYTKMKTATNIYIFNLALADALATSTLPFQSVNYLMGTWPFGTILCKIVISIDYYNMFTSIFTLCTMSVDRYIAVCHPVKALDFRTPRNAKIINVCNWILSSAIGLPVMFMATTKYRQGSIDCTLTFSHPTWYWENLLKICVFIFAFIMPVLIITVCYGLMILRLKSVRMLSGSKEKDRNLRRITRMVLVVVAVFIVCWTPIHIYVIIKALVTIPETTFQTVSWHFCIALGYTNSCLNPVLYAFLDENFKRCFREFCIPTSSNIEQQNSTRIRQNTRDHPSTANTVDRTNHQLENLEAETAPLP
# Target sequence (P41143 whole entry, looked up): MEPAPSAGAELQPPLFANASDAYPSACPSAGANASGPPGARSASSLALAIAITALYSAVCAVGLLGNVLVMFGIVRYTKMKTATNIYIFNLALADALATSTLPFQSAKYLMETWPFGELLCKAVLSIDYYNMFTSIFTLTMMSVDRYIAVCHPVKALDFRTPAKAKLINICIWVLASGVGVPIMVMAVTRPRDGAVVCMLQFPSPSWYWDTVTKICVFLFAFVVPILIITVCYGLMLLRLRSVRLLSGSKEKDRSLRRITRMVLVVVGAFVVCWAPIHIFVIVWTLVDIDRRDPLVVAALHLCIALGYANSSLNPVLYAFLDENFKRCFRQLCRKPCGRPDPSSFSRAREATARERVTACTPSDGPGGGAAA
# HTR5A inv ctr = counter-screen for OPRM1-OPRD1 inverse agonists: human HTR5A inverse agonism; P47898; 0.083% of 340,000 active; AID 504634; HTR5A cell line, luminescence; inhibition, % at 9.3 µM; in the data active = inhibition mostly above about 23%, no sharp cut-off; inactive = mostly below about 18%
# MOR-DOR inv ag = inverse agonists of human mu-delta opioid receptor heterodimerization; P35372+P41143; cell-based MOR-DOR heterodimer luminescence, inverse agonism; inhibition, % at 9.3 µM; 0.21% of 340,000 active; in the data active = inhibition above about 22%, passing the limit was not always enough
# HTR5A ag ctr = counter-screen for OPRM1-OPRD1 agonists: human HTR5A agonism. P47898. HTR5A agonist assay, luminescence, cell-based. 0.61% of 340,000 active. activation, % at 9.3 µM; in the data active = activation mostly above about 9.5%, no sharp cut-off; inactive = mostly below about 7.6%
# MOR-DOR ag conf = OPRM1-OPRD1 heterodimer agonism, confirmation | shares compounds with OPRM1-OPRD1 ag | cells, MOR-DOR heterodimerization, luminescence complementation | activation, % at 9.3 µM | 45% of 830 active
# HTR5A ag counter = activates human HTR5A in OPRM1-OPRD1 agonist counter-screen; HTR5A agonist counterscreen, cell luminescence; shares compounds with OPRM1-OPRD1 ag; 8% of 830 active; activation, % at 9.3 µM; in the data active = activation above about 17%
# OPRM1-D1 inv cf = confirmation of human OPRM1-OPRD1 heterodimerization inverse agonists. shares compounds with MOR-DOR inv ag. cells expressing OPRM1/OPRD1 heterodimer, luminescence. inhibition, % at 9.3 µM. 20% of 580 active. AID 504900; in the data active = inhibition above about 32%
# HTR5A inv count = HTR5A inverse agonism, opioid heterodimer counter-screen; inhibition, % at 9.3 µM; AID 504914; HTR5A-expressing cells, luminescence; shares compounds with MOR-DOR inv ag; 580 tested, under 10 active; call rule not given here
# A number is an active result; - = inactive; . = no result shown. Cut-off read from the data, not from the text of the source, unless noted: active = activation above about 18%; inactive = the rest.
SMILES,OPRM1-OPRD1 ag,HTR5A inv ctr,MOR-DOR inv ag,HTR5A ag ctr,MOR-DOR ag conf,HTR5A ag counter,others
CC(=O)OC1CC[C@]2(C#N)[C@H]3CC[C@]4(C)[C@H](C5C=CC(=O)O5)CCC4(O)C3CCC2(O)C1 (some centres undefined),51,-,-,19,-,21,
CCN(CC)C(=O)N[C@H]1C[C@@H]2c3cccc4[nH]cc(c34)C[C@H]2N(C)C1,-,-,-,-,.,.,
Cc1[nH]c2ccc(OCc3ccccc3)cc2c1CCN,-,-,-,-,.,.,
C=CCC1([C@@H](C)CCC)C(=O)NC(=O)NC1=O,-,-,-,-,.,.,
CC1OC(OC2CC(O)C3(CO)C4C(O)CC5(C)C(C6=CC(=O)OC6)CCC5(O)C4CCC3(O)C2)C(O)C(O)C1O (centres undefined),80,-,-,26,-,-,
N#Cc1ncc(N=Cc2ccc(N(CCCl)CCCl)cc2)s1,-,-,-,-,.,.,
CCC(=O)OC1(Cc2ccc(CC)cc2)CC(C)N(C)CC1C (centres undefined),20,-,-,-,-,-,
Cc1nn(C2CCOC(C)(C)C2)c2c1C(c1ccc(OC(C)C)cc1)SCC(=O)N2 (centres undefined),-,-,-,-,.,.,
CC1CC(OC(=O)c2ccccc2)(c2ccccc2)C(C)CN1C (centres undefined),-,-,-,-,.,.,
Nc1cc(Cl)c2nonc2c1[N+](=O)[O-],-,-,40,-,.,.,OPRM1-D1 inv cf=-;HTR5A inv count=-
C[C@@H]1O[C@@H](O[C@@H]2C=C3CCC4C(CC[C@]5(C)[C@@H](c6ccc(=O)oc6)CC[C@]45O)[C@@]3(C)CC2)[C@H](O)[C@H](O)[C@H]1O (some centres undefined),71,-,-,30,34,27,
O=c1c2ccccc2nc(N2CCCC2)n1-c1ccc(Cl)cc1,-,-,-,-,.,.,
C#CC1(O)CCC2C3CCC4=CC(=O)CCC4=C3C=CC21C (centres undefined),-,-,-,11,.,.,
CCC(C)N1C(=O)NC(=O)C2(Cc3c(ccc4ccccc34)N(C)C2)C1=O (centres undefined),20,-,-,-,215,-,
N#CC(CCN1CCOCC1)(c1ccccc1)c1ccccc1,-,-,-,-,.,.,
CCC(=O)C(CCN1CCOCC1)(c1ccccc1)c1ccccc1,271,-,-,-,250,-,
CCC(=O)OC1(c2cccc(C)c2)CC(C)N(C)CC1C (centres undefined),64,-,-,-,66,-,
CCC(COC(=O)c1cc(OC)c(OC)c(OC)c1)(c1ccccc1)N(C)C (centres undefined),54,-,-,-,51,-,
CC12CC[C@H]3[C@@H](CCC4(O)C[C@H](O)CCC34/C=N/NC(=O)c3ccccc3O)C1(O)CCC2C1=CC(=O)OC1 (some centres undefined),35,-,-,-,-,-,
CN1CCC23c4c5ccc(O)c4O[C@@H]2[C@H](O)C=CC3C1C5 (some centres undefined),.,-,.,-,.,.,
COc1ccc(C(CNC(=O)CCc2ccsc2)N(C)C)cc1 (centres undefined),405,-,-,-,55,-,
COc1cc2nc(CN3CC=C(c4ccccc4)CC3)[nH]c(=O)c2cc1OC,-,-,-,-,.,.,
Cc1ccc(N)cc1Cl,-,-,-,-,.,.,
O=C(Nc1ccc(Cl)cc1)O/N=C(\c1ccccc1)c1ccccn1,-,-,-,-,.,.,
O=C(CCl)Nc1nccs1,-,-,-,-,.,.,
SMILES,OPRM1-OPRD1 ag,HTR5A inv ctr,MOR-DOR inv ag,HTR5A ag ctr,MOR-DOR ag conf,HTR5A ag counter,others
Cc1cccnc1-n1c(C)nc2ccccc2c1=O,-,-,-,-,.,.,
Cc1cc(=O)oc2cc3c(cc12)CCCN3,-,-,-,-,.,.,
CC1[C@H]2Cc3ccc(O)cc3[C@]1(C)CCN2CCc1ccccc1 (some centres undefined),339,-,-,-,315,-,
Brc1ccc(C2N3CCCN23)cc1 (centres undefined),-,-,-,-,.,.,
CN(C)C1(CNC(=O)Nc2ccc(Cl)c(Cl)c2)CCCCC1,67,-,-,-,-,-,
N#Cc1cc2c(nc1SCC(=O)Nc1cc(Cl)ccc1Cl)C1CCN2CC1,-,-,-,-,.,.,
N#Cc1cc2c(nc1SCC(=O)Nc1ccc(Cl)cc1)C1CCN2CC1,-,-,-,12,.,.,
CN(C)C(CNC(=O)Cc1ccc(Br)cc1)c1ccccc1 (centres undefined),141,-,-,-,214,-,
CN1C[C@H](CNC(=O)OCc2ccccc2)C[C@@H]2c3cccc4c3c(cn4C)C[C@H]21,-,-,-,-,.,.,
COc1ccc2c(c1O)[C@]13CCN(C)[C@H](C2)[C@@H]1CCC(=O)C3,96,-,-,-,23,-,
COC(=O)C(O)(c1c(C)[nH]c2ccccc12)C(F)(F)F (centres undefined),-,-,-,-,.,.,
c1ccc(C2(N3CCCCC3)CCCCC2)cc1,374,-,-,-,346,-,
COC(=O)C1=CO[C@@H](C)[C@@H]2CN(CCc3c[nH]c4ccccc34)CC[C@H]12,92,-,-,-,123,-,
Cc1cc(NC(=O)CCl)nn1C,91,-,-,-,-,-,
OCCNCCc1c[nH]c2ccc(OCc3ccccc3)cc12,-,-,-,-,.,.,
CN1CC[C@]23c4c5ccc(O)c4OC2[C@H](O)C=CC3[C@H]1C5 (some centres undefined),.,-,.,-,.,-,
COc1ccc(CNCCc2c[nH]c3ccccc23)c(OC)c1C,21,-,-,-,48,-,
COc1ccc(-n2c(/C=C/c3ccc(O)cc3)nc3ccccc3c2=O)cc1,-,-,-,10.0,.,.,
COC(=O)C1=COC(C)C2CN3CCC4(C(=O)Nc5ccccc54)C3CC12 (centres undefined),-,-,-,-,.,.,
Clc1cccc(CNCCc2ccc3c(c2)OCO3)c1,-,-,-,-,.,.,
CC12CC[C@H]3[C@@H](CCC4(O)C[C@H](O)CCC34/C=N/NC(=O)c3ccccc3F)C1(O)CCC2C1=CC(=O)OC1 (some centres undefined),-,-,-,-,.,.,
CCC(=O)OC1(c2ccccc2)C(C)CN(C)CC1C (centres undefined),-,-,-,-,.,.,
CC1(C)CC(CCNCc2ccc3c(c2)OCO3)(Cc2ccccc2)CCO1 (centres undefined),31,-,-,-,28,-,
Cc1ccc(N/N=C/c2c(O)n(-c3ccccc3)c(=O)[nH]c2=O)cc1,-,-,32,-,.,.,OPRM1-D1 inv cf=-;HTR5A inv count=-

# Compound activity from PubChem BioAssay.
